# Source: PubChem BioAssay
# The source made the active and inactive calls.
# Columns and labels:
# [1] = binders of probe aFSTL3 on microarray, primary screen, stem cell growth factor project, biochemical, small-molecule microarray, fluorescence 635/667 (AID 1064); details: higher = more signal;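 note: measures binding of the biotinylated anti-FSTL3 antibody to printed compounds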
# [2] = binders from COS7 lysate, DM2A8 probe, primary screen, torsin A project, cell lysate, small-molecule microarray, fluorescence 635/667 (AID 1065); details: higher = more signal, COS7 lysate expressing mutant human TOR1A
# [3] = binders of probe aFGF2 on microarray, primary screen, stem cell growth factor project, biochemical, small-molecule microarray, fluorescence 635/667 (AID 1067); details: higher = more signal;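 note: measures binding of biotinylated aFGF2 protein to printed compounds on slides; z-score merges feature fluorescence and signal-to-noise across triplicate slides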
# [4] = binders of probe aFGF10 on microarray, primary screen, stem cell growth factor project, biochemical, small-molecule microarray, fluorescence 635/667 (AID 1071); details: higher = more signal;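 note: score merges 667 nm spot intensity and signal to noise from triplicate slides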
# [5] = molecular target: Neurogenic locus notch homolog protein 2 (Homo sapiens) (UniProt Q04721); experiment: Notch2 binders on small-molecule microarrays, primary screen, biochemical, small-molecule microarray, 635 nm fluorescence, stem cell growth factors (AID 1073); details: Notch2 binding, higher = more signal
# [6] = molecular target: Pro-neuregulin-1, membrane-bound isoform (Homo sapiens) (UniProt Q02297); experiment: NRG1 binders on small-molecule microarrays, primary screen, psychiatric disease protein project, biochemical, small-molecule microarray, fluorescence 635/667 (AID 1075); details: NRG1 binding, 635 nm fluorescence, higher = more signal;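 note: score combines 667 nm spot fluorescence with signal to noise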
# Sequence of Pro-neuregulin-1, membrane-bound isoform (Homo sapiens) (Q02297 whole entry, looked up, the tested form may be a part, canonical isoform): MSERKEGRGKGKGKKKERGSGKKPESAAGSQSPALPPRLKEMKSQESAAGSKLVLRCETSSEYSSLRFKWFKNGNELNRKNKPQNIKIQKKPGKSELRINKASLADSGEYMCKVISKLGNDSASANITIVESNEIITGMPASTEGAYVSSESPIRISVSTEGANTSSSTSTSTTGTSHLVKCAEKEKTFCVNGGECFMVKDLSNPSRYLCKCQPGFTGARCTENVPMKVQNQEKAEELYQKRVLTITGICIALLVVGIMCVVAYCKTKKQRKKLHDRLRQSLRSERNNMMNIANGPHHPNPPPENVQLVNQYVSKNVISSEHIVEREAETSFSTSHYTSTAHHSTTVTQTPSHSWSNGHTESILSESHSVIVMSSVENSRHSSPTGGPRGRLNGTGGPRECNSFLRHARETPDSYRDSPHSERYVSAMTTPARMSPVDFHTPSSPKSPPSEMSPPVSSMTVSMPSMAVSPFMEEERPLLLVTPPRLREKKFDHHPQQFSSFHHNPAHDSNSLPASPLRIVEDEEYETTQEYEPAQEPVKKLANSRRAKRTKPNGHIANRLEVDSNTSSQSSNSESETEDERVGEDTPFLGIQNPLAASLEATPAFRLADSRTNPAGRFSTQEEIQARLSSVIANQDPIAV
# [7] = tested on: Neuregulin-1 EGF-like domain; experiment: binders of neuregulin-1 EGF-like domain, primary screen, biochemical, small-molecule microarray, 635 nm fluorescence (AID 1081); details: small-molecule microarray binding, higher = more signal;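 note: binding of the protein to compounds printed on small-molecule microarray slides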
# [8] = FRG1 promoter luciferase signal modulators, primary screen, FRG1 inhibition for FSHD, cell-based, C2C12 myotubes, firefly/Renilla luciferase, luminescence (AID 1084); details: higher = more signal, called active from +8 up or from −8 down
# [9] = binders of probe aFST on microarray, primary screen, stem cell growth factor project, biochemical, small-molecule microarray, fluorescence 635/667 (AID 1086); details: higher = more signal;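 note: score merges 667 nm fluorescence with signal-to-noise of each printed compound spot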
# [10] = binders of probe aHhip on microarray, primary screen, stem cell growth factor project, biochemical, small-molecule microarray, fluorescence 635/667 (AID 1087); details: higher = more signal;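 note: score merges spot fluorescence at 667nm with spot signal to noise ratio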
# [11] = tested on: PRMT1 (protein arginine N-methyltransferase 1); experiment: PRMT1 binders on small-molecule microarrays, primary screen, biochemical, small-molecule microarray, 635 nm fluorescence (AID 1088); details: small-molecule microarray binding, higher = more signal;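 note: binding of Prmt1 protein to compounds spotted on small-molecule microarray slides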
# [12] = yeast growth modulation, basal conditions, primary screen, YJM789 clinical isolate, OD600, 24 h (AID 1089);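 note: growth of clinical yeast isolate S. cerevisiae YJM 789 seeded 1000 cells per well; test concentration not given here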; details: S. cerevisiae YJM789 growth, higher = more signal, called active from +8 up or from −8 down
# [13] = fission yeast growth modulation, primary screen, strain 972, OD600, 24 h, no modulator (AID 1090);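 note: basal condition with compound alone and no growth modifier present; test concentration not given here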; details: S. pombe 972 growth, higher = more signal, called active from +8 up or from −8 down
# [14] = S. cerevisiae growth modulation with rapamycin, primary screen, strain BY4716, OD600, 96 h (AID 1091); details: higher = more signal, called active from +8 up or from −8 down; note: test concentration not given here
# [15] = molecular target: Torsin-1A-interacting protein 2 (Homo sapiens) (UniProt Q8NFQ8); experiment: LULL1 binders on small-molecule microarray, primary screen, cell lysate, human LULL1 lysate, 635/667 nm fluorescence (AID 1092); details: hLULL1 lysate binding, 635 nm fluorescence, higher = more signal;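 note: probe is lysate of COS7 cells overexpressing human LULL1; score merges per-feature 667 nm fluorescence with signal-to-noise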
# Sequence of Torsin-1A-interacting protein 2 (Homo sapiens) (Q8NFQ8 whole entry, looked up): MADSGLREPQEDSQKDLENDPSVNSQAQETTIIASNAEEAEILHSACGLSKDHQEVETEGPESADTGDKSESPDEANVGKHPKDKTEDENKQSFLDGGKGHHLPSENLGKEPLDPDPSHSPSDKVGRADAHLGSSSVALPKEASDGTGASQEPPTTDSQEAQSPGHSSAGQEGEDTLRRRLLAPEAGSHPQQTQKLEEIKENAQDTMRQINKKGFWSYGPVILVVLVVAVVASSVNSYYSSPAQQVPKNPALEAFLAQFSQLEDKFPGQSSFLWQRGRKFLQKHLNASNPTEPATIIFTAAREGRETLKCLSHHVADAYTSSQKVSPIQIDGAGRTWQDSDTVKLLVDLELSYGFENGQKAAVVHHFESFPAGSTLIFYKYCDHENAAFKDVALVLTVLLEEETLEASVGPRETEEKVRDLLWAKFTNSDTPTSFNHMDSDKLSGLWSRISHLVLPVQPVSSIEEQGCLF
# [16] = E. coli growth modulation, two-sided OD650, primary screen, E. coli filamentation project, strain DRC41, 24 h (AID 1093); details: OD650, 24 h, higher = more signal, called active from +8 up or from −8 down;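 note: MC1000 strain lacking acrAB efflux and sulA so SOS filamentation is blocked; test concentration not given here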
# [17] = small-molecule microarray binders of probe aLefty2, primary screen, biochemical, biotinylated probe, 635/667 nm fluorescence (AID 1094); details: higher = more signal;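 note: score merges spot fluorescence near 667 nm with spot signal-to-noise ratio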
# [18] = tested on: Noggin (protein binding on small-molecule microarray); experiment: Noggin binders on small-molecule microarray, primary screen, biochemical, 635/667 nm fluorescence (AID 1095); details: 635 nm fluorescence, higher = more signal;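 note: score merges 667 nm feature fluorescence with signal to noise over triplicate slides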
# [19] = molecular target: Neurogenic locus notch homolog protein 3 (Homo sapiens) (UniProt Q9UM47); experiment: NOTCH3 binders on small-molecule microarray, primary screen, biochemical, 635/667 nm fluorescence (AID 1096); details: NOTCH3 binding, 635 nm fluorescence, higher = more signal
# Sequence of Neurogenic locus notch homolog protein 3 (Homo sapiens) (Q9UM47 whole entry, looked up): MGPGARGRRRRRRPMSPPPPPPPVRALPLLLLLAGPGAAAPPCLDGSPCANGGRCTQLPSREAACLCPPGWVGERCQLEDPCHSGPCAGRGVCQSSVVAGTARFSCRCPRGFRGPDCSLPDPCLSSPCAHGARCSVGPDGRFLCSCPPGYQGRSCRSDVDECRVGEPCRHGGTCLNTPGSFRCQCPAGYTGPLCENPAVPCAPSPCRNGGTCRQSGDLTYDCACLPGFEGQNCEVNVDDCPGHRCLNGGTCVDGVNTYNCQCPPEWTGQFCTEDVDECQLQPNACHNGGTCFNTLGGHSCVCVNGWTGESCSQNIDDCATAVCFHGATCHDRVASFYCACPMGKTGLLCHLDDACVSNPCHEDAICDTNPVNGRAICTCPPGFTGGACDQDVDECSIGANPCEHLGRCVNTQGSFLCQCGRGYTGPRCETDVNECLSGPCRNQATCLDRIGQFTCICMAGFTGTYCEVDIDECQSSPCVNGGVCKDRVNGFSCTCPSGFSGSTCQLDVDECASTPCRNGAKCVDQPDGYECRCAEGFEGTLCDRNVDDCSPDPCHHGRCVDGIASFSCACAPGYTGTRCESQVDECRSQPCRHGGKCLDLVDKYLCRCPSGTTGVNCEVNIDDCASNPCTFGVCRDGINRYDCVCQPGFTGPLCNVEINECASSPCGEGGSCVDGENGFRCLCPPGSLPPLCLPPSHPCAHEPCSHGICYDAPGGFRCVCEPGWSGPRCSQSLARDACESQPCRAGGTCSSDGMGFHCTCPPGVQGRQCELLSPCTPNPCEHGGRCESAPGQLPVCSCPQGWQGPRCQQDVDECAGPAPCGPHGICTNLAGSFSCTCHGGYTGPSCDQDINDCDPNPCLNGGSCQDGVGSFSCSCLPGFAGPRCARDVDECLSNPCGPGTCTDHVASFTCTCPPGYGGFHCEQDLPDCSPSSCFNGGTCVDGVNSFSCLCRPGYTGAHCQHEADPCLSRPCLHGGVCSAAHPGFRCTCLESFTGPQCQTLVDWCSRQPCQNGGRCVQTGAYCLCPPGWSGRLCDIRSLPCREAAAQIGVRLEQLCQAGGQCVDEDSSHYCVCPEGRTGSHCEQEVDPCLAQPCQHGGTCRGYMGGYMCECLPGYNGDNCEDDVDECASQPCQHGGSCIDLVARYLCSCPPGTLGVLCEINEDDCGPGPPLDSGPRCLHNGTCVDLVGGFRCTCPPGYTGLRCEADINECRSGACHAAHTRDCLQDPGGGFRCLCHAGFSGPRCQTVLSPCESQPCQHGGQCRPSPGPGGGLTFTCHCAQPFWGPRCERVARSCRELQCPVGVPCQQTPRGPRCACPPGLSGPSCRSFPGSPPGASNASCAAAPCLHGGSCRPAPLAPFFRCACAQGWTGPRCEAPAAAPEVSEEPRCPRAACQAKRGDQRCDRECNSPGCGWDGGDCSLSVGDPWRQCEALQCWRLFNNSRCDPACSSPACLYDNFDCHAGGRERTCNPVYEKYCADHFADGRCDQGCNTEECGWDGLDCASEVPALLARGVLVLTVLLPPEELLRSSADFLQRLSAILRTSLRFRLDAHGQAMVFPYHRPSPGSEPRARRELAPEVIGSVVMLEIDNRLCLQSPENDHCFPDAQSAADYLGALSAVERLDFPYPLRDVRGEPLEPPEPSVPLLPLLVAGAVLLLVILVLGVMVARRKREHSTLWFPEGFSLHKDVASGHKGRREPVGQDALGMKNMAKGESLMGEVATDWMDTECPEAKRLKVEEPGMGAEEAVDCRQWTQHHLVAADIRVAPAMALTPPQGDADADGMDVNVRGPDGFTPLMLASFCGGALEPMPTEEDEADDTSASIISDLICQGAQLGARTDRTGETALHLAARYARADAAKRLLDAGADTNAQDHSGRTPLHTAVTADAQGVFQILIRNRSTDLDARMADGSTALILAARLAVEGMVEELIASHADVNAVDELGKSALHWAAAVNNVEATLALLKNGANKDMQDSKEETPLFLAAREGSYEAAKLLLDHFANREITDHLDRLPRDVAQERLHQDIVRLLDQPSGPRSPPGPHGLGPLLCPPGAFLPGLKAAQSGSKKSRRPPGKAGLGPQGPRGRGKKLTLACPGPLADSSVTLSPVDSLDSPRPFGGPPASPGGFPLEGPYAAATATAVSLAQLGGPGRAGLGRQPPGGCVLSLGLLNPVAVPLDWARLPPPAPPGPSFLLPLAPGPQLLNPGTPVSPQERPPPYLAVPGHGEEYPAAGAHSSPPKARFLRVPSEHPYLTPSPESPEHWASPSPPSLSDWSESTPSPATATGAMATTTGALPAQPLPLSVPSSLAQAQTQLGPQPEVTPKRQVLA
# [20] = small-molecule microarray binders of probe aEGFR, primary screen, biochemical, biotinylated probe, 635/667 nm fluorescence (AID 1097); details: higher = more signal;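 note: probe is a biotinylated anti-EGFR antibody binding compounds printed on slides; score combines fluorescence near 667 nm and signal to noise of each spot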
SMILES,composite z-score [1],composite z-score [2],composite z-score [3],composite z-score [4],composite z-score [5],composite z-score [6],composite z-score [7],z-score [8],composite z-score [9],composite z-score [10],composite z-score [11],z-score [12],z-score [13],z-score [14],composite z-score [15],z-score [16],composite z-score [17],composite z-score [18],composite z-score [19],composite z-score [20]
C=C(C)C1CN([C@H](CO)c2ccccc2)C(=O)/C1=C\c1ccccc1 (stereo not given in full),-0.511,0.188,-0.111,0.305,-0.0443,0.049,0.465,-1.39 (inactive),0.173,-0.174,0.464,-0.334 (inactive),-3.2 (inactive),-0.481 (inactive),-0.302,1.82 (inactive),-0.0931,0.467,0.0584,-0.167
C=C(CCCC)C(=O)CC[C@H](OC(=O)c1ccccc1-c1ccccc1C(=O)O)c1cccc(OCCO)c1,0.0622,0.375,-0.133,-0.416,-1.37,1.29,0.652,-0.0278 (inactive),-0.284,-0.0994,0.317,-0.0349 (inactive),-0.386 (inactive),-0.678 (inactive),1,0.171 (inactive),-0.186,0.135,-0.186,-0.221
CC(C)c1ccc(NN2C(C(O)C3=C[C@H]4C[C@@H](C3)C4(C)C)C=CC3C(=O)N(c4ccccc4)C(=O)C32)cc1 (stereo not given in full),0.481,0.357,0.0301,0.605,1.16,1.74,0.885,-1.01 (inactive),0.907,-0.302,1.32,0.191 (inactive),-0.0249 (inactive),0.264 (inactive),2.6,-0.661 (inactive),0.363,0.501,1.08,0.114
C=C[C@@H](CO)NS(=O)(=O)c1ccc(Br)cc1,0.265,-0.066,-0.22,-0.426,-1.14,-0.361,-0.14,-1.84 (inactive),-0.257,-0.156,-0.635,-3.08 (inactive),-3.63 (inactive),-1.27 (inactive),-0.361,3.54 (inactive),-0.24,-0.275,-1.85,-0.164
CCCCN1CC=CC23O[C@@H]4C=CCCOC(=O)C4[C@H]2C(=O)N(CCO)[C@@H]3C1=O (stereo not given in full),0.18,-0.881,-0.276,1.02,-1.29,-0.944,-0.397,-0.183 (inactive),-1.01,0.176,-0.0141,-0.207 (inactive),-0.492 (inactive),-0.19 (inactive),-0.248,1.5 (inactive),-0.182,0.132,-0.414,-0.167
